Among the data in the supplement of paper PMC9492666 are relative cell viability values, retold here.

Where a name gives a salt, the structure may show the parent alone.

The test system of one assay is HCC1937. The assay can be described thus: relative cell viability, compound + erastin, vs DMSO (fraction of DMSO control); higher = less growth inhibition. Particulars: 72 h.
The subject of another assay is MDA-MB-231. The assay is described as above. Particulars: 72 h.
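Further: viability read by CCK-8 kit in 96-well plates, part of a combination screen pairing lipid-metabolism-targeting compounds with erastin.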

Take `COc1cc(O)c2c(c1)O[C@H](c1ccc(O)cc1)CC2=O` [Sakuranetin] + CCOc1ccccc1-n1c(C(C)N2CCN(C(=O)COc3ccc(Cl)cc3)CC2)nc2ccccc2c1=O [erastin]: the relative cell viability in the assay with HCC1937 stood at 0.648; in the assay on MDA-MB-231, 0.527.

Turning to `Nc1ccc(C(=O)O)c(O)c1` [Aminopar] + CCOc1ccccc1-n1c(C(C)N2CCN(C(=O)COc3ccc(Cl)cc3)CC2)nc2ccccc2c1=O [erastin], the relative cell viability with HCC1937 was determined as 0.773; with MDA-MB-231, 0.664.

Take `O=C1c2cc(CO)cc(O)c2C(=O)c2c(O[C@@H]3O[C@H](CO)[C@@H](O)[C@H](O)[C@H]3O)cccc21` [Aloe-emodin-8-O-beta-D-glucopyranoside] + CCOc1ccccc1-n1c(C(C)N2CCN(C(=O)COc3ccc(Cl)cc3)CC2)nc2ccccc2c1=O [erastin]: the relative cell viability was 0.493 with HCC1937 and 0.704 in the assay with MDA-MB-231.

For the compound `CC(C)(C)N1C(=O)C(Nc2ccc(N3CCCCC3)cc2)=C(c2ccccc2)S1(=O)=O` + CCOc1ccccc1-n1c(C(C)N2CCN(C(=O)COc3ccc(Cl)cc3)CC2)nc2ccccc2c1=O [erastin], the relative cell viability in the assay with HCC1937 worked out at 0.678; with MDA-MB-231 it was 0.797.

With `Cc1nc(-c2nc(-c3ccc(OC(F)(F)F)cc3)no2)nn1Cc1cccc(N2CCC(S(C)(=O)=O)CC2)c1` + CCOc1ccccc1-n1c(C(C)N2CCN(C(=O)COc3ccc(Cl)cc3)CC2)nc2ccccc2c1=O [erastin], the relative cell viability in the assay on HCC1937 was 0.647; in the assay on MDA-MB-231, 0.621.

As for `O=C(Oc1ccc([N+](=O)[O-])cc1)N1CCN(Cc2cccc(Oc3ccccc3)c2)CC1` + CCOc1ccccc1-n1c(C(C)N2CCN(C(=O)COc3ccc(Cl)cc3)CC2)nc2ccccc2c1=O [erastin], the relative cell viability in the assay with HCC1937 worked out at 0.199; with MDA-MB-231, 0.312.

Turning to `CC1(C)CC[C@]2(C(=O)O[C@@H]3O[C@H](CO)[C@@H](O)[C@H](O)[C@H]3O)CC[C@]3(C)C(=CC[C@@H]4[C@@]5(C)CC[C@H](O[C@@H]6O[C@H](C(=O)O)[C@@H](O)[C@H](O)[C@H]6O)C(C)(C)[C@@H]5CC[C@]43C)[C@@H]2C1` [Chikusetsusaponin IVa] + CCOc1ccccc1-n1c(C(C)N2CCN(C(=O)COc3ccc(Cl)cc3)CC2)nc2ccccc2c1=O [erastin], the relative cell viability came out at 0.592 with HCC1937 and 0.682 with MDA-MB-231.

Consider `COc1cc(N2CCN(C)CC2)ccc1Nc1ncc2c(n1)N(C)c1ccccc1C(=O)N2` + CCOc1ccccc1-n1c(C(C)N2CCN(C(=O)COc3ccc(Cl)cc3)CC2)nc2ccccc2c1=O [erastin], for which the relative cell viability in the assay on HCC1937 is 0.365; in the assay with MDA-MB-231, 0.788.

As for `Nn1nnc2ccccc21` [1-Aminobenzotriazole] + CCOc1ccccc1-n1c(C(C)N2CCN(C(=O)COc3ccc(Cl)cc3)CC2)nc2ccccc2c1=O [erastin], the relative cell viability came to 0.76 with HCC1937 and 0.73 in the assay on MDA-MB-231.

Take `CCC(=O)Nc1cccc(Oc2nc(Nc3ccc(N4CCN(C)CC4)cc3OC)ncc2Cl)c1` + CCOc1ccccc1-n1c(C(C)N2CCN(C(=O)COc3ccc(Cl)cc3)CC2)nc2ccccc2c1=O [erastin]: the relative cell viability in the assay with HCC1937 was 0.255; with MDA-MB-231, 0.795.

Take `COC(=O)c1cc(Cl)c(O)c(S(=O)(=O)Nc2cc(-c3ccccc3)c(F)cc2F)c1` + CCOc1ccccc1-n1c(C(C)N2CCN(C(=O)COc3ccc(Cl)cc3)CC2)nc2ccccc2c1=O [erastin]: the relative cell viability was determined as 0.728 in the assay with HCC1937 and 0.806 in the assay with MDA-MB-231.

As for `COc1c(/C=C/C(=O)c2ccc(O)cc2)ccc(O)c1CC=C(C)C` + CCOc1ccccc1-n1c(C(C)N2CCN(C(=O)COc3ccc(Cl)cc3)CC2)nc2ccccc2c1=O [erastin], the relative cell viability was 0.58 in the assay on HCC1937 and 0.749 in the assay with MDA-MB-231.

`CCOP(=O)(OCC)C(=Cc1cc(C(C)(C)C)c(O)c(C(C)(C)C)c1)P(=O)(OCC)OCC` + CCOc1ccccc1-n1c(C(C)N2CCN(C(=O)COc3ccc(Cl)cc3)CC2)nc2ccccc2c1=O [erastin]: the relative cell viability was 0.534 in the assay with HCC1937 and 0.648 in the assay with MDA-MB-231.

`COc1ccc(C2(CNC(=O)c3ccc(NC(=O)c4ccco4)cc3)CCOCC2)cc1` + CCOc1ccccc1-n1c(C(C)N2CCN(C(=O)COc3ccc(Cl)cc3)CC2)nc2ccccc2c1=O [erastin]: the relative cell viability in the assay with HCC1937 was 0.518; with MDA-MB-231 it was 0.728.

With `CCC(C)(Oc1ccc(C2(c3ccc(OC(C)(CC)C(=O)O)cc3)CCCCC2)cc1)C(=O)O` (stereo unspecified) [Clinofibrate] + CCOc1ccccc1-n1c(C(C)N2CCN(C(=O)COc3ccc(Cl)cc3)CC2)nc2ccccc2c1=O [erastin], the relative cell viability in the assay on HCC1937 turned out to be 0.544; with MDA-MB-231, 0.325.

With `O=C(Nc1ccc(C(O)(C(F)(F)F)C(F)(F)F)cc1)c1ccccc1Cl` + CCOc1ccccc1-n1c(C(C)N2CCN(C(=O)COc3ccc(Cl)cc3)CC2)nc2ccccc2c1=O [erastin], the figures for the relative cell viability with HCC1937 and in the assay with MDA-MB-231 were 0.769 and 0.844, respectively.

On to `Nc1ccc(O)c(C(=O)O)c1` [Mesalamine] + CCOc1ccccc1-n1c(C(C)N2CCN(C(=O)COc3ccc(Cl)cc3)CC2)nc2ccccc2c1=O [erastin], for which the relative cell viability in the assay on HCC1937 was 0.772; in the assay with MDA-MB-231, 0.585.

`C=C[C@H]1CN2CC[C@H]1C[C@@H]2[C@@H](O)c1ccnc2ccc(OC)cc12` [Quinidine sulfate] + CCOc1ccccc1-n1c(C(C)N2CCN(C(=O)COc3ccc(Cl)cc3)CC2)nc2ccccc2c1=O [erastin]: the relative cell viability in the assay with HCC1937 was found to be 0.7; in the assay with MDA-MB-231, 0.398.

On to `N=C(N)NCCC(=O)O` [3-Guanidinopropionic Acid] + CCOc1ccccc1-n1c(C(C)N2CCN(C(=O)COc3ccc(Cl)cc3)CC2)nc2ccccc2c1=O [erastin], for which the figures for the relative cell viability with HCC1937 and with MDA-MB-231 were 0.714 and 0.852, respectively.

Regarding `O=S(=O)(Nc1ccc(C(O)(C(F)(F)F)C(F)(F)F)cc1)c1cccs1` + CCOc1ccccc1-n1c(C(C)N2CCN(C(=O)COc3ccc(Cl)cc3)CC2)nc2ccccc2c1=O [erastin], the relative cell viability is 0.652 with HCC1937 and 0.568 in the assay on MDA-MB-231.

In the case of `COC(=O)/C=C/c1cccc(N(Cc2ccc(-c3ccc(N(C)C)cc3)cc2)C(=O)C2CCCCC2)c1` [Fexaramine] + CCOc1ccccc1-n1c(C(C)N2CCN(C(=O)COc3ccc(Cl)cc3)CC2)nc2ccccc2c1=O [erastin], the values for the relative cell viability with HCC1937 and in the assay on MDA-MB-231 were 0.5 and 1.08, respectively.

For `CCCCC[C@H](O)CC(=O)CCc1ccc(O)c(OC)c1` [6-Gingerol] + CCOc1ccccc1-n1c(C(C)N2CCN(C(=O)COc3ccc(Cl)cc3)CC2)nc2ccccc2c1=O [erastin], the results for the relative cell viability with HCC1937 and in the assay with MDA-MB-231 were 0.444 and 0.693, respectively.

Consider `Cc1c(C)c2c(c(C)c1O)CCC(C)(COc1ccc(CC3SC(=O)NC3=O)cc1)O2` (stereo unspecified) [Troglitazone] + CCOc1ccccc1-n1c(C(C)N2CCN(C(=O)COc3ccc(Cl)cc3)CC2)nc2ccccc2c1=O [erastin], for which the relative cell viability stood at 0.641 in the assay on HCC1937 and 0.669 with MDA-MB-231.

Regarding `CCc1ccc(CCOc2ccc(CC3SC(=O)NC3=O)cc2)nc1` (stereo unspecified) [Pioglitazone] + CCOc1ccccc1-n1c(C(C)N2CCN(C(=O)COc3ccc(Cl)cc3)CC2)nc2ccccc2c1=O [erastin], the relative cell viability in the assay on HCC1937 stood at 0.803; with MDA-MB-231, 0.551.

Turning to `CNC(=O)c1cccc(NC(=O)N2CCC(Oc3ccccc3Cl)CC2)c1` + CCOc1ccccc1-n1c(C(C)N2CCN(C(=O)COc3ccc(Cl)cc3)CC2)nc2ccccc2c1=O [erastin], the relative cell viability in the assay with HCC1937 is 0.566; in the assay with MDA-MB-231, 0.523.

Take `Cc1cc(=O)oc2c(O)c(O)ccc12` [7,8-Dihydroxy-4-methylcoumarin] + CCOc1ccccc1-n1c(C(C)N2CCN(C(=O)COc3ccc(Cl)cc3)CC2)nc2ccccc2c1=O [erastin]: the relative cell viability in the assay with HCC1937 is 0.489; in the assay on MDA-MB-231, 0.881.

On to `O=C(Nc1cnccc1Cl)N1CCN(Cc2ccc3c(c2)OC(F)(F)O3)CC1` + CCOc1ccccc1-n1c(C(C)N2CCN(C(=O)COc3ccc(Cl)cc3)CC2)nc2ccccc2c1=O [erastin], for which the relative cell viability in the assay on HCC1937 stood at 0.486; with MDA-MB-231, 0.646.

Consider `COc1ccc(-c2cc(=O)c3c(O)c(OC)c(O)cc3o2)cc1OC` [Eupatilin] + CCOc1ccccc1-n1c(C(C)N2CCN(C(=O)COc3ccc(Cl)cc3)CC2)nc2ccccc2c1=O [erastin], for which the relative cell viability in the assay with HCC1937 is 0.431; in the assay on MDA-MB-231, 0.617.

In the case of `CCN(CC)c1ccc(C=NNC(=O)c2ccncc2)c(O)c1` + CCOc1ccccc1-n1c(C(C)N2CCN(C(=O)COc3ccc(Cl)cc3)CC2)nc2ccccc2c1=O [erastin], the results for the relative cell viability in the assay on HCC1937 and in the assay on MDA-MB-231 were 0.254 and 0.677, respectively.

As for `C[C@H](CCOc1cccc(CC(=O)O)c1)N(Cc1cccc(C(F)(F)F)c1Cl)CC(c1ccccc1)c1ccccc1` [RGX-104 free Acid] + CCOc1ccccc1-n1c(C(C)N2CCN(C(=O)COc3ccc(Cl)cc3)CC2)nc2ccccc2c1=O [erastin], the relative cell viability was determined as 0.564 in the assay with HCC1937 and 0.488 in the assay on MDA-MB-231.

With `CC[C@H](C)C(=O)O[C@H]1C[C@H](O)C=C2C=C[C@H](C)[C@H](CC[C@@H](O)C[C@@H](O)CC(=O)O)[C@H]21` [Pravastatin sodium] + CCOc1ccccc1-n1c(C(C)N2CCN(C(=O)COc3ccc(Cl)cc3)CC2)nc2ccccc2c1=O [erastin], the relative cell viability in the assay with HCC1937 was 0.909; in the assay on MDA-MB-231, 1.05.

Consider `CCN(CC)CCCC(C)Nc1c2ccc(Cl)cc2nc2ccc(OC)cc12` (stereo unspecified) [Quinacrine dihydrochloride] + CCOc1ccccc1-n1c(C(C)N2CCN(C(=O)COc3ccc(Cl)cc3)CC2)nc2ccccc2c1=O [erastin], for which the figures for the relative cell viability with HCC1937 and in the assay with MDA-MB-231 were 0.164 and 0.299, respectively.

Turning to `CCc1c(-c2ccccc2)c(-c2ccccc2)nn1-c1ccccc1-c1cccc(OCC(=O)O)c1` + CCOc1ccccc1-n1c(C(C)N2CCN(C(=O)COc3ccc(Cl)cc3)CC2)nc2ccccc2c1=O [erastin], the values for the relative cell viability in the assay with HCC1937 and in the assay with MDA-MB-231 were 0.84 and 0.861, respectively.
